# Screens: PubChem, several laboratories
# Autofluor counter = flagged as autofluorescent in microsphere protease counterscreen. 360,000 compounds, 3.1% hits. compound autofluorescence counterscreen, microsphere flow cytometry; hits give high values. fluorescence intensity (test concentration not listed); in the data active = fluorescence intensity above about 16000; inconclusive = no clear call, values can overlap the other calls
# BoNT A protease = inhibitors of Botulinum neurotoxin A light chain protease; multiplex microsphere protease substrate cleavage, flow cytometry; inhibition, % at 10 µM; 360,000 compounds, 0.17% hits; note: plate controls were buffer without enzyme for full effect and enzyme alone for no effect
# MazEF act = increases E. coli MazEF RNase cleavage of RNA; P0AE70; FAM/BHQ RNA-DNA oligo cleavage fluorescence, 5 h; activation, % at 20 µM; 350,000 compounds, 0.32% hits; AID 504720; in the data active = activation above about 50%
# BoNT-F LC inh = inhibitors of Botulinum neurotoxin F light chain protease. Multiplex microsphere protease cleavage assay, flow cytometry. inhibition, % at 10 µM. 360,000 compounds, 0.22% hits. AID 588497; in the data active = inhibition above about 35%, passing the limit was not always enough; inconclusive = no clear call, values can overlap the other calls; note: plate controls were buffer without enzyme for full effect and enzyme alone for no effect
# PfHsp40 rescue = rescue of PfHsp40-mediated yeast toxicity; growth rescue, % at 12.5 µM; 340,000 compounds, 0.68% hits; AID 504582; S. cerevisiae expressing PfHsp40, growth rescue, ATP luminescence; in the data active = growth rescue above about 28%, passing the limit was not always enough; inconclusive = no clear call, values can overlap the other calls;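 note: yeast W303a lacking pdr1 and pdr3 grown in galactose medium; growth measured after three days at 30 °C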
# Anthrax LF inh2 = anthrax lethal factor protease inhibition; P15917; multiplex microsphere protease cleavage assay, LF; inhibition, % at 10 µM; 360,000 compounds, 0.12% hits; note: plate controls were buffer without enzyme for full effect and enzyme alone for no effect
# * hit, by the source's call; ? = inconclusive; · = no result given; + = active, no number. Compounds with a hit are over-represented: about 4.3% of the library has one in this group of screens. Cut-off read from the data, not from the text of the source, unless noted: active = inhibition above about 30%; inconclusive = no clear call, values can overlap the other calls; inactive = below that.
SMILES,Autofluor counter,BoNT A protease,MazEF act,BoNT-F LC inh,PfHsp40 rescue,Anthrax LF inh2
CC1=NN(c2ccccc2)C(=O)C1C(=O)c1cc([N+](=O)[O-])cc([N+](=O)[O-])c1 (stereo unspecified),4080,0,-2,-2,-2,4
CC(=O)CSc1nc(C(F)(F)F)cc(=O)n1-c1ccccc1,20676*,-1,-1,-3,0,-2
COc1ccccc1CNS(=O)(=O)c1ccc(NC(C)=O)cc1,22915*,-2,0,-2,-1,-2
CC(C)C(C(=O)Nc1ccc2c(c1)OCO2)N1C(=O)c2ccccc2C1=O (stereo unspecified),20817*,?,-4,0,0,-2
COc1ccccc1NC(=O)Nc1ncccc1C,22096*,2,3,1,0,0
COc1cnc(-c2ccccn2)nc1Sc1ccc(F)cc1,1819,-2,-1,-1,37*,0
CC(=C1C(=O)c2ccccc2C1=O)N1CCC(C(N)=O)(N2CCCCC2)CC1,23736*,-1,-24,-2,0,-6
CC1(C(=O)NS(=O)(=O)c2ccc(F)cc2F)CCN1C(=O)CC1CCCC1 (stereo unspecified),3519,0,·,-2,·,-3
CC1CCCCN1S(=O)(=O)c1ccc(NC(=O)CSc2nnnn2C)cc1 (stereo unspecified),21890*,?,-4,1,-1,0
N#Cc1c(NC(=S)NC(=O)c2ccccc2)sc2c1CCC2,2465,0,17,-3,0,-3
O=C(NC1CCCCCC1)c1cc(S(=O)(=O)N2CCC3(CC2)OCCO3)ccc1F,7724,-1,9,-1,1,-2
O=C(c1ccccc1Cl)N1CCc2ccccc2C1,17580*,-5,-8,-7,0,-2
O=C(Cn1c(CC(=O)N2CCCC2)nc2ccccc21)NCc1ccccc1,24078*,-1,-1,-3,-2,0
Cc1cc2cc(C)c3nnc(SCC(=O)Nc4ccc(S(=O)(=O)N5CCCCC5C)cc4)n3c2cc1C (stereo unspecified),2154,0,-46,0,2,-2
CCCc1nc2ccc(C)cn2c1Cc1ccccc1C(F)(F)F,6409,1,·,-9,·,0
CC(=O)Nc1ccc(S(=O)(=O)N2CCOCC2)cc1,21279*,2,9,4,0,-2
Cc1ccc(C(=O)CCC(=O)CCC(=O)O)cc1,11167,0,2,-8,0,-3
CCOc1ccccc1NC(=O)CC1NCCNC1=O (stereo unspecified),18163*,4,0,7,0,-14
Cc1c2ccccc2nc2c(F)c(NCCO)c(F)c(F)c12,1980,0,63*,-37,0,-6
COc1cc(OC)cc(-c2nnc(SCC(=O)N(C(C)C)C(C)C)o2)c1,11463,-1,0,-7,-1,-5
CC(Oc1ccc2ccc(=O)oc2c1)C(=O)NC1CCN(Cc2ccccc2)CC1 (stereo unspecified),4415,-2,0,-3,-1,-3
Cc1ccc(S(=O)(=O)c2nc(C)oc2N2CCOCC2)cc1,4543,0,8,-6,0,2
CCn1c(SCC(=O)N2CCCCC2)nnc1-c1ccc(S(=O)(=O)N2CCN(C)CC2)cc1,16315*,1,11,3,-1,0
O=C(Cc1cccc(C(F)(F)F)c1)NCc1ccc(Cl)cc1,2705,0,-2,0,-1,0
COc1ccc(OCC(=O)N2CCC(Cc3ccccc3)CC2)cc1,5497,2,-5,-2,0,0
SMILES,Autofluor counter,BoNT A protease,MazEF act,BoNT-F LC inh,PfHsp40 rescue,Anthrax LF inh2
O=C(c1ccccc1)N1CCN(c2ccccc2)CC1,2922,0,4,-6,-4,0
CC(C)N(C(=O)CSc1nnc(-c2cc3ccccc3cc2O)n1Cc1ccco1)C(C)C,20006*,?,-5,-1,1,1
CSC(=S)N/N=C/c1ccccc1,2673,-1,7,-10,257*,-3
CCCc1ccc(NC(=O)C2CCCN(c3cnccn3)C2)cc1 (stereo unspecified),4287,-2,3,-7,0,1
Nc1c(Cl)ncnc1NCCO,4426,-1,2,0,-1,-2
Cc1ccc(S(=O)(=O)c2cc3c(=O)n4ccccc4nc3n(Cc3ccco3)c2=N)cc1,20456*,?,-32,5,0,3
O=C(NCCC(=O)N1CCCCCCC1)c1ccc(Cl)cc1,5675,-1,3,13,0,-2
COc1ccccc1-n1nnnc1SCC(=O)Nc1ccccn1,19311*,4,4,5,1,-10
O=C(NNc1nc2cc3c(cc2s1)OCO3)c1cccc(F)c1,5334,0,3,-8,40*,-6
Cc1ccc(S(=O)(=O)c2c(C)cc(C)nc2Cl)c(C)c1,22797*,?,2,-2,0,0
O=c1oc(CCCO)cc2ccc(/C=C/c3cccc([N+](=O)[O-])c3)cc12,3938,0,-1,8,-1,-2
COC(=O)c1ccc(C2c3c(oc4ccc(Cl)cc4c3=O)C(=O)N2CCN2CCOCC2)cc1 (stereo unspecified),3228,1,4,5,1,-1
CC(C)CSc1n[nH]c(=S)s1,3985,1,7,0,213*,-5
CC1CC(C)(C)NC2(CCCC2)N1 (stereo unspecified),2928,0,-1,-15,-1,0
CCN1CCN(c2ccc(NC(=O)c3cccc4ncccc34)cc2)CC1,22120*,?,3,-10,1,-12
COc1cccc(-c2cc(C(=O)Nc3cc(C)on3)no2)c1,22051*,0,-14,2,0,0
C/C(=N/NC(=O)CNc1ccc(C)cc1)c1ccc(Br)s1,19958*,0,-4,-3,-1,1
O=C(Cn1cnc(S(=O)(=O)N2CCCC2)c1)Nc1ccc(OC(F)(F)F)cc1,2806,9,4,6,0,7
O=C(O)CCCCCN1C(=O)/C(=C\c2ccc(-c3ccc(Cl)cc3)o2)SC1=S,3516,43*,-67,10,-2,22
COc1cccc2cc(C(=O)CS(=O)(=O)c3ccc(Cl)cc3)c(=O)oc12,5740,1,4,-3,-1,-1
CCCC(C(=O)NC1CCCC1)N(Cc1ccc(OC)cc1)C(=O)c1snc(C(N)=O)c1N (stereo unspecified),3614,-1,6,12,1,0
Cc1c(N=Cc2cc3c(cc2Cl)OCO3)c(=O)n(-c2ccccc2)n1C,23177*,1,5,0,1,-3
CN(C)C(=O)C(OC(=O)c1ccc2ccccc2n1)c1ccccc1 (stereo unspecified),5422,1,4,4,-1,-1
Cc1ccccc1Cn1nc(C)c(NC(=O)c2noc3c2CC(C(C)(C)C)CC3)c1C (stereo unspecified),7718,0,-19,4,0,-1
O=C(CCNS(=O)(=O)c1ccc2[nH]c(=O)oc2c1)Nc1ccccc1,5336,0,-6,13,-1,0
O=C(c1ccccc1)N1CCN(C(=O)C2CC2)CC1,5927,-1,3,2,2,-1
